In the library only some 9.2% were active in any assay of this set; here they are far more common.
FLuc counter: qHTS profiling assay for firefly luciferase inhibitor/activator using purifed enzyme and Km concentrations of substrates (counterscreen for miR-21 project). Luciferin 4-monooxygenase (Photinus pyralis), P08659. purified FLuc, Km substrates, luminescence inhibition. Potency, µM (highest dose often 57.5 µM), for inactives: at the highest dose activity change, negative = inhibition, usual class: inhibitors. 360,000 tested, 6.9% active. AID 588342, 2011;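 also: plate controls were vehicle for no effect and reference inhibitor for full effect; nearly all actives have a fitted effect of over 55% in size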
Target sequence (P08659 whole entry, looked up): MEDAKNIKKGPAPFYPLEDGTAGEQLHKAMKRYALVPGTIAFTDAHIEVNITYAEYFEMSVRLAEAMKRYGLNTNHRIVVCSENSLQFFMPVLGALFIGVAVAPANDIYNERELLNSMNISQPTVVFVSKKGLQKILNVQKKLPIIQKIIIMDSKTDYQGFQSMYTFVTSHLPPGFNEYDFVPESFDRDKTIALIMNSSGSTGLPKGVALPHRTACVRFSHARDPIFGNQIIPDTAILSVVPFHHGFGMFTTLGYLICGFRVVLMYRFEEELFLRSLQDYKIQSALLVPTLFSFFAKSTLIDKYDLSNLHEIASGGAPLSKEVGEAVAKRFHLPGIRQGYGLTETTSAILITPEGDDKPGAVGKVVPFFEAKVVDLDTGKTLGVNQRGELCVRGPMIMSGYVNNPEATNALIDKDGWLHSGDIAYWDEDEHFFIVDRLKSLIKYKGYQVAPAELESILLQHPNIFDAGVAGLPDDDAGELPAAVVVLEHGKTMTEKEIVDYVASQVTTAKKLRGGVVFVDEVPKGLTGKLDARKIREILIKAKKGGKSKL
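Biochemical qHTS of compounds, final roughly 60 µM downward over six points, against 10 nM purified firefly luciferase using Km concentrations of substrates (10 uM D-luciferin, 10 uM ATP) in Tris acetate pH 7.5 buffer; luminescence output.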
ELG1 genotox: qHTS screen for small molecules that induce genotoxicity in human embryonic kidney (HEK293T) cells expressing luciferase-tagged ELG1. 330,000 tested, 1.3% active. Potency, µM (doses to about 46 µM), for the others: top-dose activity change, positive = activation, usual class: activators. AID 504466, 2011. HEK293T ELG1-luciferase reporter, luminescence, 16 h; also: % of control where 0% means no effect; nearly all actives have a fitted effect of over 60% in size
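ELG1-luciferase HEK293T cells, 2,000/well; compound pinned in; 16 hr, 37 °C, 5% CO2; ONE-Glo, 30 min RT; luminescence on CCD imager.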
ELG1 repair inh: qHTS screen for small molecules that inhibit ELG1-dependent DNA repair in human embryonic kidney (HEK293T) cells expressing luciferase-tagged ELG1; HEK293T ELG1-luciferase reporter, luminescence, 16 h; DNA damage induced by 5-fluorouridine; Potency, µM (doses to about 46.1 µM), without a hit: at the highest dose activity change, negative = inhibition, hits mostly inhibitors; 330,000 tested, 2.3% active; also: % is scaled to controls: 0 for no effect and ±100 for the full control effect; nearly all actives have a fitted effect of over 55% in size
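Quantitative HTS, concentration-response format. 2,000 cells/well co-treated with 5-fluorouridine and compound, 16 hr in 5% CO2 at 37 °C; ONE-Glo luminescence read after 30 min.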
SMN2 splice up: qHTS Assay for Enhancers of SMN2 Splice Variant Expression. 210,000 tested, 2.8% active. Potency, µM (titrated, usually from 46.1 µM), for inactives: at the top dose activity change, positive = activation, hits mostly activators. HEK293 SMN2-luciferase splicing reporter, luminescence, 30-36 h; also: % of control where 0% means no effect; nearly all actives have a fitted effect of over 55% in size
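qHTS luciferase splicing reporter: luminescence rises when SMN2 exon 7 is included in transfected HEK293 cells. Compound exposure lasted 30-36 h at 37C, with 4.5 mM final sodium butyrate as control, followed by a ONE-Glo read.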
Rab9 prom act: qHTS Assay for Rab9 Promoter Activators | Huh7 Rab9 promoter-luciferase reporter, luminescence, 24 h | Potency, µM (series often up to 9.22 µM), for inactives: at the top dose activation, negative = inhibition, usual class: activators | 320,000 tested, 2.8% active; also: % of control where 0% means no effect; nearly all actives have a fitted effect of over 60% in size
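Cell-based reporter: Huh7 stable for Rab9 promoter-driven luciferase, plated in reduced-serum medium with 10% FBS at 1500 cells/well, compound-treated 24 h at 37 °C, luminescence read after 10 min reagent.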
NPC1 prom act: qHTS Assay for NPC1 Promoter Activators; Huh7 NPC1 promoter luciferase reporter, 24 h; Potency, µM (series often up to 9.22 µM), inactives show top-dose activation, actives largely listed as activators; 320,000 tested, 2.4% active; also: % of control where 0% means no effect; nearly all actives have a fitted effect of over 60% in size
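Stably transfected Huh7 (NPC1 promoter→luciferase), 1500 cells/well in Opti-MEM + 10% FBS, 2 h settle, then compound 24 h at 37 °C. Luminescence after 10 min with Amplite reagent.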
Numbers without * were called inactive; ? = inconclusive; . = no result given. Calls follow the shape of the dose curve; as a rule, active = well fitted curve in the direction sought with a large enough effect; inconclusive = small, poorly fitted or top-dose-only effect, or another doubt; inactive = no such curve, though single readings can be large; an effect the other way counts as inactive or inconclusive. Potency is read from the fitted curve at half-maximal effect.

SMILES	FLuc counter	ELG1 genotox	ELG1 repair inh	SMN2 splice up	Rab9 prom act	NPC1 prom act
Cc1nc2ccccc2c(=O)n1CCCO	3%	-1%	-1%	6%	1%	-2%
CSCCC(NC(=O)c1ccccc1Cl)C(=O)Nc1cccc(S(=O)(=O)N2CCCC2)c1 (stereo not given)	-15%	1%	1%	.	-4%	-3%
O=C(NCc1ccc(F)cc1)c1cc2ccccc2o1	-12%	4%	24%	.	9%	5%
Cc1sc2ncnc(NCC(O)c3ccccc3)c2c1C (stereo not given)	19µM*	-9%	-3%	.	-10%	-1%
CC(C)c1ccccc1NC(=O)COC(=O)c1c2c(nc3ccccc13)CCN(Cc1ccccc1)C2	-12%	-19%	12µM*	-31%	-3%	-2%
CCc1nnc2c3ccccc3nc(N3CCN(c4cc(C)ccc4C)CC3)n12	6%	.	.	.	.	.
COc1ccc(Cn2c(=O)[nH]c3cc(C(=O)N4CCN(c5ccccc5F)CC4)ccc3c2=O)cc1	2%	3%	6%	.	0%	-10%
COc1ccc2nc(N=Nc3c(O)ccc4ccccc34)sc2c1	-16%	7%	-17%	.	-29%	0%
CCc1ccc(-c2nc(SCC(=O)N3CCOCC3)n[nH]2)cc1	17µM*	9%	?	.	22%	7%
CCNC(=O)COC(=O)c1ccc(-c2nc3ccccc3s2)s1	1.3µM*	?	?	13µM*	?	17%
CCN1C(=O)c2ccccc2S(=O)c2ccc(C(=O)N3CCN(c4ccc(F)cc4)CC3)cc21 (stereo not given)	-5%	.	.	7%	.	.
CC1CC(C)CN(S(=O)(=O)c2ccc3c(c2)oc(=O)n3CC(=O)NCCCOC(C)C)C1 (stereo not given)	3%	-3%	5%	.	-1%	4%
O=C1c2ccccc2C(=O)c2cc(NC(=O)C3CC3)ccc21	?	?	?	11µM*	2.2µM*	2.5µM*
O=C(Nc1nc2ccccc2[nH]1)C1CCCO1 (stereo not given)	?	16%	?	29%	?	?
CCCC1c2ccc(C)n2CCN1C(=O)Nc1ccccc1Cl (stereo not given)	12µM*	14%	?	?	26%	20%
Nc1ccccc1C(=O)/C=C/c1ccc2c(c1)OCO2	3.4µM*	?	?	?	3.2µM*	3.2µM*
CN(C)/C=C1/Sc2ccccc2C1=O	?	-2%	?	8%	-4%	11%
O=C(Nc1nc2ccc(Br)cc2s1)c1ccco1	3µM*	?	?	.	0.63µM*	1.3µM*
COc1ccc(Br)cc1-c1noc(-c2ccccc2F)n1	3%	13%	0%	6%	17%	?
CC(C)(C)c1ccc(C(=O)Nc2ccccc2C(=O)NCCN2CCOCC2)cc1	5.4µM*	15%	?	.	8%	29%
Cc1ccc(-c2cc3nc(-c4ccccc4)cc(N4CCC5(CC4)OCCO5)n3n2)cc1	0%	-3%	-30%	-12%	-3%	3%
CCN(C(=O)c1nn(C)c2c1CSc1ccccc1-2)c1cccc(C)c1	2%	.	.	.	.	.
COC(=O)CSc1ncc2c(n1)-c1ccccc1N(Cc1ccccc1C)S2(=O)=O	2%	.	.	.	.	.
CC(/C=N/NC(=O)c1c(Br)cnn1C)=C\c1ccccc1	17µM*	8%	?	14%	17%	23%
COc1ccc(NC(=S)N2CCCCC2c2cccnc2)cc1 (stereo not given)	17µM*	0%	6%	.	-3%	1%
SMILES	FLuc counter	ELG1 genotox	ELG1 repair inh	SMN2 splice up	Rab9 prom act	NPC1 prom act
Oc1ccc(COC2CCCC2)c2cccnc12	2%	.	.	.	-17%	-29%
N#Cc1ccccc1CN1C(=O)c2ccccc2Sc2ccc(C(=O)OCc3ccco3)cc21	-5%	.	.	.	.	.
O=C(Nc1cc(C(F)(F)F)ccc1N1CCOCC1)c1ccc(Br)o1	5%	.	.	-21%	.	.
CSc1ccc(/C=N/NC(=O)c2ccccc2Cl)cc1	15µM*	?	?	30%	?	11%
CCc1ccc(NC(=O)c2cnn(-c3c(C)cccc3C)c2C2CCNCC2)cc1	-1%	.	.	.	.	.
COc1ccccc1CN1C(=NC(=O)CCC2CCCC2)SC2CS(=O)(=O)CC21 (stereo not given)	1%	7%	16%	.	6%	7%
CN(C)c1ccc(NC(=O)c2cn(-c3ccccc3)nc2-c2cccs2)cc1	6.7µM*	11%	-19%	23%	6%	13%
COc1ccc(C(=O)Nc2ccc3nc(N4CCOCC4)sc3c2)cc1OC	?	4%	?	.	0%	2%
CC(C)c1ccc(NC(=S)NC2CCCCCC2)cc1	17µM*	?	?	13µM*	?	?
COCCn1c(C)cc(C2=NNC(=Nc3ccc(Cl)cc3Cl)SC2)c1C	?	-1%	0%	-31%	3%	1%
NC(=NCc1ccco1)NC(=O)c1ccc(Cl)cc1	17µM*	?	?	.	?	?
CC1CCN(C(=O)c2cc(-c3ccc(Br)cc3)on2)CC1	4.8µM*	.	.	-1%	.	.
Cc1cc(NC(=O)c2ccc(F)cc2)no1	17µM*	?	?	.	?	?
CC(=O)c1cccc(S(=O)(=O)N2CCC(C(=O)Oc3ccc(-c4nnco4)cc3)CC2)c1	.	0%	9%	.	.	.
Cc1cccc(N(Cc2ccccc2)C(=O)c2cccc(S(=O)(=O)N3CC(C)OC(C)C3)c2)c1 (stereo not given)	3%	-5%	?	.	-3%	2%
C=CCn1c(O)c(N=NC(=S)Nc2ccccc2F)c2ccccc21	4%	-1%	6.5µM*	-62%	-7%	-2%
Cc1ccccc1NC(=O)Nc1nnc(N2CCCCCC2)s1	-3%	.	.	.	.	.
CN1CCN(C(=O)/C=C/c2ccc3c(c2)OCO3)CC1	-4%	3%	?	1%	13%	1%
O=C1COc2ccc(S(=O)(=O)N3CCN(c4ccccc4)CC3)cc2N1	0%	-2%	0%	.	-1%	-2%
O=C(NCCOc1ccccc1)c1ccccc1NC(=O)C1CCCO1 (stereo not given)	?	9%	?	11µM*	2.2µM*	4µM*
Cc1ccc(-c2nnc(SCCC(=O)N3CCOCC3)o2)cc1	19µM*	8%	?	14%	26%	21%

Compound activity (PubChem)
